Assay results reported in PubChem BioAssay.
Potency and affinity values are given separately. Records with an inconclusive call do not appear. Calls of active or inactive are those of the source. Unless noted, no rule for the calls is given here.

Experiments:
[1] = RMG-1 ovarian cancer cell viability loss – cherry-pick, dose response (AID 687029;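 active = signal drop whose fitted half-maximal concentration is at most twice the top valid dose, in every test run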;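 also: cells exposed to compound for 96 hours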); details: RMG-1 viability, CellTiterGlo ATP luminescence, 96 h; series mostly up to 35 µM
[2] = IOSE-T80 viability loss, PAX8-independent line – cell-based, cherry-pick, selectivity assay for PAX8 inhibitor project, dose response (AID 687032;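 active = fitted half-maximal concentration for viability loss no higher than twice the top valid dose, in every repeat run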;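 also: cells exposed to compound for 96 h before reading; 0% = neutral control wells and -100% = 2 µM mitoxantrone kill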); details: CellTiterGlo ATP luminescence, 96 h; series mostly up to 35 µM
[3] = CMV-driven luciferase expression suppression in HEK293 – cell-based, luminescence, dry powder, counter-screen for Pax8 inhibitor project, dose response (AID 743020;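 active = signal-lowering compounds whose fitted half-maximal concentration is at or below twice the top tested dose in every run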;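 also: HEK293 cells stably expressing the CMV luciferase reporter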); details: HEK293 CMV-luciferase reporter, SteadyGlo luminescence, 24 h; series mostly up to 35 µM
[4] = general cell-killing toxicity readout – plate reader, dry powder samples, cytotoxicity control for PAX8 inhibitor project, dose response (AID 743021); details: cell line, non-specific cytotoxicity counter-screen; series mostly up to 35 µM
[5] = IGROV1 cell killing – plate reader, dry powder samples, PAX8 inhibitor project, dose response (AID 743043); details: IGROV1 ovarian cancer cell cytotoxicity; series mostly up to 35 µM;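 also: more negative means fewer viable cells or more cytotoxicity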
[6] = toxicity toward immortalized ovarian surface epithelium – cell-based, plate reader, dry powder samples, cytotoxicity control for PAX8 inhibitor project, dose response (AID 743045); details: IOSE-T80 ovarian epithelial cells; series mostly up to 35 µM;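 also: 0% = neutral control median and -100% = positive control median; more negative values mean more cell killing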
[7] = A2780 cell killing – plate reader, dry powder samples, cytotoxicity control, dose response (AID 743046); details: A2780 ovarian cancer cytotoxicity; series mostly up to 35 µM;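 also: 0% = neutral control wells and -100% = cytotoxic reference compound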
[8] = OVCAR8 cell viability loss – plate reader, dry powder samples, PAX8 project, dose response (AID 743197); details: series mostly up to 35 µM
[9] = OVCAR-3 cell viability loss – plate reader, dry powder samples, PAX8 inhibitor project, dose response (AID 743044); details: NIH:OVCAR-3 ovarian cancer cell viability; max activity: at 35 µM, hits give low values unless noted; series mostly up to 50 µM

Measured: max activity

C[C@H]1CCCCO[C@@H](CN(C)Cc2ccc3c(c2)OCO3)[C@@H](C)CN([C@@H](C)CO)C(=O)c2cc(NC(=O)Nc3ccc(F)cc3)ccc2O1
not listed: [9]
inactive: all other assays above

C[C@H]1CN([C@@H](C)CO)C(=O)c2c(c3ccccc3n2C)-c2ccccc2CO[C@@H]1CN(C)S(=O)(=O)c1ccsc1
not listed: [7] | [9]
inactive: all other assays above

CC(C)NC(=O)N(C)C[C@H]1OCCCC[C@H](C)Oc2ccc(NC(=O)Nc3ccc(C(F)(F)F)cc3)cc2C(=O)N([C@H](C)CO)C[C@@H]1C
not listed: [9]
inactive: all other assays above

CS(=O)(=O)N1CC(=O)N2[C@H](CO)[C@H](c3ccc(C#CCC4CCCC4)cc3)[C@H]2C1
not listed: [7] | [9]
inactive: all other assays above

O=C(C[C@@H]1C[C@@H]2c3cc(NC(=O)Cc4ccncc4)ccc3O[C@@H]2[C@H](CO)O1)NCc1ccc(-c2ccccc2)cc1
not listed: [9]
inactive: all other assays above

C[C@H](CO)N1C[C@H](C)[C@H](CN(C)Cc2ccc(Cl)c(Cl)c2)OCCCC[C@H](C)Oc2ccc(NS(=O)(=O)c3ccc(F)cc3)cc2C1=O
not listed: [9]
inactive: all other assays above

C[C@H](O)C#Cc1ccc2c(c1)O[C@@H](CN(C)Cc1ccc(-c3ccccc3)cc1)[C@H](C)CN([C@H](C)CO)S2(=O)=O
not listed: [6] | [8] | [9]
inactive: all other assays above

C[C@@H]1CN([C@H](C)CO)C(=O)c2cc(NS(=O)(=O)c3ccc(Cl)cc3)ccc2O[C@@H](C)CCCCO[C@@H]1CN(C)Cc1ccc(Cl)c(Cl)c1
not listed: [7] | [9]
inactive: all other assays above

C[C@@H]1CCCCO[C@@H](CN(C)Cc2ccc(C(F)(F)F)cc2)[C@H](C)CN([C@@H](C)CO)C(=O)c2cc(NC(=O)Nc3ccc(F)cc3)ccc2O1
not listed: [9]
inactive: all other assays above

Cc1ccc(-c2ccc([C@H]3[C@@H](CO)N4CCCCN(C(=O)Nc5cccc(F)c5)C[C@H]34)cc2)cc1
not listed: [7] | [9]
inactive: all other assays above

CC(C)(C)S(=O)N1Cc2cc(C(=O)NCCCN3CCOCC3)nc(-c3cccc(C#CCC4CCCC4)c3)c2[C@@H]1CCO (stereo partly drawn)
not listed: [7] | [9]
inactive: all other assays above

COc1ccc(S(=O)(=O)Nc2ccc3c(c2)C(=O)N([C@@H](C)CO)C[C@@H](C)[C@@H](CN(C)Cc2ccc(C(F)(F)F)cc2)OCCCC[C@@H](C)O3)cc1
not listed: [6] | [8] | [9]
inactive: all other assays above

C[C@@H]1CN([C@H](C)CO)C(=O)c2cc(NS(=O)(=O)c3ccc(Cl)cc3)ccc2O[C@@H](C)CCCCO[C@H]1CN(C)S(=O)(=O)c1ccc(F)cc1
inactive: [1] | [2] | [3] | [4] | [9] 26.2% [at 1 µM, hits give low values] | [6]

C[C@@H]1CN([C@H](C)CO)S(=O)(=O)c2ccc(C#Cc3ccc(F)cc3)cc2O[C@H]1CN(C)C(=O)NC1CCCCC1
not listed: [9]
inactive: all other assays above

COc1ccccc1S(=O)(=O)N1CC[C@H]2[C@@H](CO)N(C)c3ccc(-c4ccc(C#N)cc4)cc3[C@H]21
not listed: [7] | [9]
inactive: all other assays above

COc1cccc(-c2ccc3c(c2)[C@H]2[C@H](CCN2C(=O)NC2CCCCC2)[C@@H](CO)N3C)c1
not listed: [7] | [9]
inactive: all other assays above

C[C@@H]1CCCCO[C@H](CN(C)Cc2ccccc2)[C@H](C)CN([C@@H](C)CO)C(=O)c2cc(NC(=O)Nc3ccc(C(F)(F)F)cc3)ccc2O1
not listed: [6] | [9]
inactive: all other assays above

C[C@H](CO)N1C[C@H](C)[C@H](CN(C)CC2CCCCC2)Oc2ccc(NS(=O)(=O)c3ccc(Cl)cc3)cc2CC1=O
not listed: [9]
inactive: all other assays above

C[C@@H]1CN([C@@H](C)CO)C(=O)Cc2cc(NC(=O)Nc3ccc(C(F)(F)F)cc3)ccc2O[C@H]1CN(C)C(=O)NC1CCCCC1
not listed: [9]
inactive: all other assays above

O=C(C[C@@H]1C[C@H]2c3cc(NC(=O)Nc4ccc(C(F)(F)F)cc4)ccc3O[C@H]2[C@H](CO)O1)NCc1ccc(Cl)cc1
not listed: [9]
inactive: all other assays above

O=S(=O)(c1ccccc1F)N1CC[C@H]2[C@H](CO)Nc3ccc(C4=CCCCC4)cc3[C@H]21
not listed: [6] | [8] | [9]
inactive: all other assays above

COc1ccccc1-c1ccc2c(c1)[C@@H]1[C@@H](CCN1S(=O)(=O)c1ccccc1F)[C@H](CO)N2
not listed: [9]
inactive: all other assays above

C[C@@H]1CCCCO[C@@H](CN(C)S(=O)(=O)c2ccc(Cl)cc2)[C@H](C)CN([C@@H](C)CO)C(=O)c2cc(N(C)C)ccc2O1
not listed: [9]
inactive: all other assays above

C[C@@H]1CN([C@@H](C)CO)C(=O)c2cc(NS(=O)(=O)c3cccs3)ccc2O[C@@H](C)CCCCO[C@H]1CN(C)Cc1ccc(C(F)(F)F)cc1
not listed: [9]
inactive: all other assays above

Cc1cccc(S(=O)(=O)N2CC[C@@H]3[C@H](CO)N(C)c4ccc(-c5ccc(C#N)cc5)cc4[C@@H]32)c1
not listed: [9]
inactive: all other assays above

COc1ccc2c3c(n(C)c2c1)[C@@H](CO)N(C(=O)Nc1ccc(F)cc1)CC31CCN(S(=O)(=O)c2cccc(C)c2)CC1
not listed: [9]
inactive: all other assays above

C[C@H](CO)N1C[C@H](C)[C@@H](CN(C)Cc2ccc(C(F)(F)F)cc2)OCCCC[C@H](C)Oc2ccc(NC(=O)Cc3ccccc3)cc2C1=O
not listed: [9]
inactive: all other assays above

COc1ccc(-c2ccc3c(c2)[C@H]2[C@H](CCN2S(=O)(=O)c2ccc(OC)cc2)[C@@H](CO)N3C)cc1
not listed: [6] | [8] | [9]
inactive: all other assays above

C[C@@H]1CN([C@H](C)CO)C(=O)c2cccc(NC(=O)Nc3cccc4ccccc34)c2O[C@H]1CN(C)C(=O)Nc1ccc(C(F)(F)F)cc1
not listed: [9]
inactive: all other assays above

O=C(Nc1ccc(F)cc1)N[C@H]1CC[C@H](CCNC(=O)c2cc(Cl)cc(Cl)c2)O[C@H]1CO
not listed: [9]
inactive: all other assays above

C[C@@H]1CN([C@H](C)CO)C(=O)c2cc(NC(=O)Nc3ccc(F)cc3)ccc2O[C@@H](C)CCCCO[C@H]1CN(C)C(=O)NC1CCCCC1
not listed: [9]
inactive: all other assays above

Cc1ccc(S(=O)(=O)Nc2ccc3c(c2)C(=O)N([C@H](C)CO)C[C@@H](C)[C@@H](CN(C)Cc2ccc4c(c2)OCO4)OCCCC[C@@H](C)O3)cc1
not listed: [7] | [9]
inactive: all other assays above

C[C@@H]1CN([C@H](C)CO)C(=O)c2cc(NS(=O)(=O)c3cccs3)ccc2O[C@@H](C)CCCCO[C@H]1CN(C)Cc1ccc(Cl)c(Cl)c1
not listed: [9]
inactive: all other assays above

O=C(C[C@@H]1CC[C@@H]2[C@H](COC[C@@H](O)CN2S(=O)(=O)c2cccc(Cl)c2)O1)Nc1ccc(-c2ccccc2)cc1
not listed: [9]
inactive: all other assays above
